# tim23-1 inh – growth inhibitors of tim23-1 mutant yeast, primary screen, luminescence, uHTS | 330,000 compounds, 1.3% hits | inhibition, % at 20 µM | S. cerevisiae tim23-1 growth, BacTiter-Glo luminescence, 24 h;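 active means growth inhibition of the mutant yeast at or above 50%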;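 further: temperature-sensitive mutant grown at 25 °C; plate controls were DMSO-treated mutant yeast for no effect and medium wells lacking yeast for full effect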
# V-ATPase pHluor – regulators of yeast V-ATPase proton pumping, primary screen, pHLuorin cytosolic pH fluorescence; S. cerevisiae; response, % at 10 µM; 350,000 compounds, 0.37% hits; in the data active means response mostly above about 7.3%, no sharp cut-off; inactive means mostly below about 5.4%; further: actives read high
# tim10-1 inh – growth inhibitors of tim10-1 mutant yeast, primary screen, luminescence, uHTS. S. cerevisiae tim10-1 ts strain growth, BacTiter-Glo, 24 h. inhibition, % at 20 µM. 330,000 compounds, 2.2% hits. AID 463190, 2010;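 active means inhibition of at least 40%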;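 further: mutant grown at 25 °C; 0% = DMSO wells with yeast and 100% = wells holding no yeast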
# NALP1 inh – NALP1 inflammasome inhibitors in reconstituted yeast, colorimetric, S. cerevisiae, triplicate retest | S. cerevisiae NALP1/ASC/caspase-1 growth, X-gal OD620, 72 h | inhibition, % at 10 µM | 280,000 compounds, 0.61% hits | AID 2071, 2009; in the data active means inhibition mostly above about 24%, no sharp cut-off; inactive means mostly below about 32%
# NALP3 yeast inh – NALP3 inflammasome inhibitors in reconstituted yeast, primary screen, luminescence, uHTS; inhibition, % at 10 µM; 330,000 compounds, 0.39% hits; Yeast reconstituted NLRP3/ASC/caspase-1, beta-gal luminescence, 24 h; AID 2825, 2010;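 active means inhibition of 50% or more; inactive means inhibition below 50%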;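 further: plate controls were induced DMSO wells for no effect and uninduced yeast grown without galactose for full effect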
# TIM10 inh – growth inhibitors of isogenic TIM10 control yeast, primary screen, counter-screen for tim10-1 yeast inhibitor project, luminescence, uHTS; S. cerevisiae TIM10 strain growth, BacTiter-Glo luminescence, 24 h; inhibition, % at 10 µM; 330,000 compounds, 1.4% hits; AID 463195, 2010;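 active means inhibition of 40% or more at the single tested concentration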;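 further: wild-type TIM10 isogenic control strain grown at permissive 25 °C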
# TIM10 conf – growth inhibitors of wild-type TIM10 yeast, confirmation, counter-screen for tim10-1 synthetic lethality project, single concentration, luminescence, S. cerevisiae | shares compounds with TIM10 inh | S. cerevisiae tim10 strain growth, BacTiter-Glo luminescence, 24 h | inhibition, % at 10 µM | 4,600 compounds, 63% hits | AID 463215, 2010;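 active means inhibition of yeast growth at or above a set limit in either of two replicates at 10 µM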;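 further: this counterscreen used the strain with wild-type TIM10; 0% = yeast with DMSO and 100% = medium wells lacking yeast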
# tim23-1 confirm – tim23-1 mutant yeast growth inhibitors, confirmation, luminescence, single concentration | shares compounds with tim23-1 inh | S. cerevisiae tim23-1 growth, BacTiter-Glo luminescence, 24 h | inhibition, % at 20 µM | 4,400 compounds, 83% hits | AID 463218, 2010;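 active means inhibition above about 39% in either of two replicate wells at 20 µM, limit read from the data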;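 further: temperature-sensitive tim23-1 mutant grown at 25 °C; 0% = DMSO wells with yeast and 100% = medium wells without yeast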
# * = called active by the depositor; . = not tested or not shown. Shown are actives, neighbours in structure and some others; about 4.2% of the full set was active somewhere.
SMILES,tim23-1 inh,V-ATPase pHluor,tim10-1 inh,NALP1 inh,NALP3 yeast inh,TIM10 inh,TIM10 conf,tim23-1 confirm
O=[N+]([O-])/C=C/c1c(OCc2ccccc2)ccc2ccccc12,60.7*,4.2,33.9,0.8,8.9,72.7*,5.9,47.3*
O=Cc1ccccc1OCCCOc1cccc2cccnc12,76.3*,-4.9,33.2,4.9,30.9,49.5*,52.4*,78.7*
CC(C)(CNC(=O)c1ccccc1F)CNC(=O)c1ccccc1F,6.0,-4.8,12.7,.,-2.4,17.5,.,.
Oc1c(Cl)cc(Cl)cc1C=Nc1ccc(N2CCOCC2)cc1,73.9*,-13.4,16.3,23.9,14.7,65.7*,17.5,38.5*
O=C(CCN1CCOCC1)N/N=C/c1cc(Br)cc(Br)c1O,62.8*,-0.1,36.8,4.7,32.0,57.9*,50.2*,62.4*
Oc1ccccc1N=Nc1nc(-c2ccccc2)c(-c2ccccc2)[nH]1,52.8*,4.7,25.7,-7.3,20.6,56.0*,57.2*,62.2*
O=C(N/N=C/c1cc(Br)ccc1O)c1ccccc1Cl,78.9*,2.0,35.5,59.1*,16.8,64.9*,-34.0,68.8*
Cc1cccc(/C=N/NC(=O)CC(=O)NCCc2ccccc2)c1,-15.5,-2.0,-8.8,.,6.7,-2.2,.,.
Cc1ccc(-c2cc(O)cc3sc(=O)oc23)cc1C,71.3*,-4.5,23.2,-9.2,25.2,53.5*,68.0*,6.8
O=C(c1ccccc1)N1CCN(c2ncnc3c2cnn3-c2ccccc2)CC1,16.6,1.3,17.7,-1.4,-6.0,25.6,.,.
CCCn1nnc(NC(=O)c2ccc(-c3cccc(Cl)c3)o2)n1,69.0*,-1.2,33.9,2.6,19.0,51.1*,32.0*,73.6*
Cc1cc(C)c(C)c(S(=O)(=O)NC2CCN(Cc3ccccc3)CC2)c1C,21.5,-1.1,19.7,-52.5,29.4,19.6,.,.
COC(=O)C1=C(C)N(Cc2ccc(OC)c(OC)c2)C(=O)C1,-5.2,-0.7,-4.4,8.4,8.1,-5.8,.,.
CCN(CC)c1ccc(/C=N/NC(=O)c2c(Cl)cnn2C)c(O)c1,66.5*,-1.1,36.3,7.5,18.0,58.1*,13.2,62.2*
CCCN1CCN(C(=O)c2c(Cl)cnn2C)CC1,0.8,-4.1,-14.5,18.4,1.0,1.7,.,.
N#CC1=C(c2ccccc2)/C(=C/c2ccccc2)OC1=O,61.2*,7.8,33.7,12.4,26.1,43.7*,51.7*,59.0*
COc1ccc(OC)c(C2(O)CSC(=Nc3cccnc3)N2Cc2ccco2)c1 (stereo not drawn),18.4,1.8,10.9,5.9,8.2,26.6,.,.
CCn1c(SCC(=O)Nc2sccc2C(N)=O)nnc1C1CC1,4.5,-3.5,-7.2,.,5.3,-1.2,.,.
Cc1cccc(CSc2nnc(-c3ccccn3)n2N)c1,21.8,-3.2,5.0,21.2,8.0,15.8,.,.
Cc1ccc(C(=O)/C=C/c2ccccc2[N+](=O)[O-])cc1,59.0*,2.4,29.8,12.0,36.3,49.7*,38.1*,62.0*
CCOC(=O)[C@H]1[C@H]2COc3ccc(OC)cc3[C@@H]2N2C(=O)CN(C)C(=O)[C@@]12C,1.0,-2.3,-0.6,.,11.1,-0.4,.,.
Clc1ccc(-c2nnc(NCc3ccccc3)c3ccccc23)cc1,68.0*,5.8,31.9,25.6,15.8,54.2*,56.8*,71.0*
Cc1ccc(NC(=O)C2=C(C(=O)O)CCCC2)cc1F,-15.0,-0.8,-14.9,12.7,10.9,-3.6,.,.
CN(C)S(=O)(=O)c1cccc(NC(=S)NC2CCCCC2)c1,16.8,1.7,26.0,2.4,0.6,14.4,.,.
COC(=O)c1ccc(NC2=C(Cl)C(=O)OC2OC(=O)c2ccccc2)cc1 (stereo not drawn),50.3*,6.5,35.6,16.6,16.1,41.0*,24.9,42.8*
SMILES,tim23-1 inh,V-ATPase pHluor,tim10-1 inh,NALP1 inh,NALP3 yeast inh,TIM10 inh,TIM10 conf,tim23-1 confirm
Cc1cccc(NC(=O)C2CCCN(c3ncnc4c3nc3n4CCCCC3)C2)n1 (stereo not drawn),32.1,-1.2,22.0,4.0,10.2,15.9,.,.
CCOC(=O)c1c(S(=O)(=O)Nc2ccc(C)cn2)c(C)n(C)c1C,18.8,3.4,17.8,7.4,-4.8,9.6,.,.
C=CCOc1cccc(C(=O)/C=C2/C(=O)Nc3ccccc32)c1,75.5*,-0.6,20.7,-3.4,22.6,85.1*,79.7*,-5.5
CCSc1ccc(/C(N)=N/OC(=O)c2cccs2)cn1,61.3*,4.3,34.7,4.5,16.2,63.0*,63.2*,73.7*
CCOc1ccc(S(=O)(=O)N(C)c2ccc(OCC(=O)NCc3ccc(C(=O)OC)cc3)cc2)cc1,8.3,0.3,10.9,-4.0,9.0,16.1,.,.
Cc1c(C(=O)OC(C)C)sc(NC(=O)c2cnccn2)c1C(=O)OC(C)C,.,-5.2,.,.,.,.,.,.
O=C(CN1CCN(S(=O)(=O)N2CCOCC2)CC1)Nc1cc(Cl)ccc1Cl,7.7,-0.7,21.0,-6.9,12.6,-7.1,.,.
Cc1ccc(CN2CCN(Cc3cccc4nccnc34)CC2CCO)cc1 (stereo not drawn),-3.2,-0.6,5.6,.,-1.6,-17.1,.,.
COc1cc(OC)cc(C(=O)N[C@H](C(=O)NC2=NCCS2)C(C)C)c1,18.4,5.0,1.1,.,-0.4,0.8,.,.
N#CC(C(=O)c1ccccc1Cl)=C1SCCCS1,68.7*,0.0,31.2,-32.6,27.8,41.5*,40.5*,52.3*
Cc1ccccc1C(=O)N/N=C/c1ccc([N+](=O)[O-])s1,75.9*,-0.2,32.7,-8.1,15.2,52.1*,47.1*,66.0*
Cc1ccc(C2CC(=O)C=C(Nc3ccc(Cl)cc3)C2)cc1 (stereo not drawn),21.1,-3.1,19.6,18.3,7.8,24.9,.,.
C=CCOc1cccc(C(=O)N2CCCC(Nc3ccc4c(c3)OCCO4)C2)c1 (stereo not drawn),19.8,-0.1,14.5,7.0,21.0,0.5,.,.
CCOC(=O)c1sc(NC(=O)c2ccccc2)cc1C,64.0*,-0.5,5.5,6.9,32.6,49.8*,32.1*,72.3*
O=C(Oc1ccc2ccc(=O)oc2c1)c1ccccc1,3.7,-2.5,2.2,18.1,14.9,1.7,.,.
CCCC(=O)NC(=S)Nc1cccc(NC(=O)c2ccccc2Cl)c1,53.5*,-4.0,36.4,4.5,-1.8,44.8*,39.4*,44.0*
